Screens: PubChem, National Center for Advancing Translational Sciences (NCATS)
hNpr1 antagonist – Natriuretic polypeptide receptor (hNpr1) antagonism - Primary qHTS | Atrial natriuretic peptide receptor 1 (Homo sapiens), P16066 | HEK293 hNpr1 GloSensor cGMP, ANP-stimulated luminescence | Potency, µM (series often up to 46.3 µM), inactives show at the top dose activity change, negative = inhibition, usual class: inhibitors | 76,000 compounds, 1.6% hits | AID 1347048, 2019; calls by dose curve; note: % is set by controls: 0 for no effect and ±100 for the full control effect; nearly all actives have a fitted effect of over 60% in size
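HEK293 cells stably expressing human Npr1 and cGMP GloSensor pGS-40F, loaded 2 h with 2% GloSensor reagent, given compound 30 min at room temperature. Luminescence read before and 20 min after 0.1 nM hNppA.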
HEK293 tox – Cytotoxic Profiling in HEK 293 Cell Line of Diverse Libraries Using Quantitative High-Throughput Screening. HEK 293 viability, ATP luminescence (CellTiter-Glo), 48-72 h. Potency, µM (doses to about 115 µM), for inactives: at the highest dose activity change, negative = cytotoxicity, actives largely listed as inhibitors. 94,000 compounds, 6.6% hits; note: % is set by controls: 0 for no effect and ±100 for the full control effect; nearly all actives have a fitted effect of over 60% in size
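ATP-coupled CellTiter-Glo luminescence served as viability read-out, recorded 10 min after reagent addition at room temperature. HEK 293 cells, 250 cells/well, had been incubated with pintool-transferred compound for 48 or 72 hr at 37 degree Celsius.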
FLuc inh-1 – Firefly luciferase inhibition profiling of diverse chemical library using quantitative high-throughput screening; Luciferin 4-monooxygenase (Photinus pyralis), P08659; purified P. pyralis luciferase, luminescence, biochemical; Potency, µM (titrated, usually from 115 µM), hits mostly inhibitors; 76,000 compounds, 2.5% hits; AID 1347043, 2019; note: % is set by controls: 0 for no effect and ±100 for the full control effect; nearly all actives have a fitted effect of over 65% in size
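FLuc 10nM, D-luciferin 10uM, ATP 10uM, Mg acetate 10mM, Tris acetate pH 7.5, Tween/BSA; cpd qHTS; enzyme added last; CCD luminescence.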
NIH3T3 tox – Cytotoxic Profiling in NIH 3T3 Cell Line of Diverse Libraries Using Quantitative High-Throughput Screening; AID 1345082, 2018; Potency, µM (top dose mostly 96.7 µM), for inactives: at the top dose activity change, negative = cytotoxicity, usual class: inhibitors; NIH 3T3 viability, CellTiter-Glo ATP luminescence, 48-72 h; 94,000 compounds, 4.3% hits; note: % is set by controls: 0 for no effect and ±100 for the full control effect; nearly all actives have a fitted effect of over 55% in size
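NIH 3T3 cells at 400 cells/well received 23 nL of compound by pintool and were incubated 48 or 72 h at 37 °C. Viability was read as ATP-coupled CellTiter-Glo luminescence.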
GPT2 inh – Primary qHTS assay for inhibitors of Glutamate pyruvate transaminase 2 (GPT2); Recombinant GPT2, coupled pyruvate oxidase/HRP Amplex Red fluorescence; 100,000 compounds, 0.25% hits; Potency, µM (top dose mostly 57.7 µM), for the others: at the top dose activity change, negative = inhibition, hits mostly inhibitors; note: % is set by controls: 0 for no effect and ±100 for the full control effect; nearly all actives have a fitted effect of over 60% in size
Target sequence (Q8TD30 whole entry, looked up): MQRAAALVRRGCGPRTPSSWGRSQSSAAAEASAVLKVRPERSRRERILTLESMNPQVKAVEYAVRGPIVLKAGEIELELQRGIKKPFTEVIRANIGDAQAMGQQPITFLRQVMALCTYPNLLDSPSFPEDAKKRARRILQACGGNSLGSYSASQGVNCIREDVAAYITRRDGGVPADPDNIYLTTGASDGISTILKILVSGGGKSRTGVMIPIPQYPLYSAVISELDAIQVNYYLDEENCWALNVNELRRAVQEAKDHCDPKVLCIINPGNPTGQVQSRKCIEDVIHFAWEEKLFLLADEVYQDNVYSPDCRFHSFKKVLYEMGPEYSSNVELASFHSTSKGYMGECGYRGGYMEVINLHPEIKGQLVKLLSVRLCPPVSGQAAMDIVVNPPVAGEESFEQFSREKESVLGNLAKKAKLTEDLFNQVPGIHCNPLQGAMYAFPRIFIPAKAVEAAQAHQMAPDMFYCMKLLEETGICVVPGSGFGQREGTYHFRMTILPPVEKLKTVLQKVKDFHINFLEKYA
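Fluorescence of coupled pyruvate oxidase/HRP/Amplex Red system (50uM Amplex, 30 min, dark) reports pyruvate formed by GPT2. Enzyme reaction: 10ng/uL GPT2, 2mM L-alanine, 250uM a-KG, 30 min room temperature, pH 7.5; 50uM AOA control.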
FLuc SDR -ATP – Firefly luciferase (FLuc-C-HiBiT) SDR gain of signal screen - without ATP. shares compounds with FLuc inh-1. Purified FLuc-C-HiBiT, Nano-Glo HiBiT luminescence, no ATP. Potency, µM (highest dose often 32.7 µM), inactives show at the top dose activation (signal gain), actives largely listed as activators. 1,300 compounds, 7.8% hits. AID 1963318, 2024; note: nearly all actives have a fitted effect of over 55% in size
FLuc SDR ATP – Firefly luciferase (FLuc-C-HiBiT) SDR gain of signal screen - plus ATP. Potency, µM (top dose mostly 32.7 µM), for the others: top-dose activation (gain of signal), actives largely listed as activators. 1,300 compounds, 8.7% hits. purified FLuc-C-HiBiT + ATP, HiBiT complementation luminescence. shares compounds with FLuc inh-1;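 note: signal reports ligand binding via conformational change of the enzyme rather than luciferase catalysis; % of control where 0% means no effect; nearly all actives have a fitted effect of over 55% in size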
FLuc inh-2 – Firefly luciferase (FLuc-C-HiBiT) enzymatic inhibition screen - Functional assay; shares compounds with FLuc inh-1; purified FLuc-C-HiBiT enzyme, luciferin luminescence; Potency, µM (doses to about 32.7 µM), for inactives: at the top dose activity change, negative = inhibition, actives largely listed as inhibitors; 1,300 compounds, 42% hits; note: % is set by controls: 0 for no effect and ±100 for the full control effect; nearly all actives have a fitted effect of over 70% in size
* marks the source's active call; other numbers are inactive results; [ ] = remark or other dose. Shown are actives, neighbours in structure and some others; about 10% of the full set was active somewhere. Unless noted, calls come from the whole dose curve; as a rule, active = well fitted curve in the direction sought with a large enough effect; inconclusive = small, poorly fitted or top-dose-only effect, or another doubt; inactive = no such curve, though single readings can be large; an effect the other way counts as inactive or inconclusive. Potency is the fitted concentration of half-maximal effect.

Screening O=C1CCC2(CNC(=O)C3CC3)CCCC=C2N1 (stereo not given) returned hNpr1 antagonist 5.0%, HEK293 tox -0.9%, FLuc inh-1 inactive, NIH3T3 tox -8.5% and GPT2 inh -3.9%.
`O=C(O)c1ccc(-c2noc(-c3ccc(Cl)cc3)n2)cc1` gave FLuc SDR -ATP inconclusive, FLuc SDR ATP 1.4µM* and FLuc inh-2 0.785µM*.
Screening CNC(=O)c1cccc(-c2cnc(NC(=O)c3cn(C)cn3)c3c2CCO3)c1 returned FLuc SDR -ATP 22.6%[49.3 µM], FLuc SDR ATP inconclusive and FLuc inh-2 inconclusive.
Screening O=C(c1ccnc2[nH]ccc12)N1CCOCC1 returned HEK293 tox 0.6%[230 µM], NIH3T3 tox inactive and GPT2 inh inactive.
Screening O=C(c1nc2c(o1)CCN(Cc1cccc(Cl)c1)CC2)N1CCOCC1 returned hNpr1 antagonist inconclusive, HEK293 tox inconclusive, FLuc inh-1 inactive, NIH3T3 tox inconclusive and GPT2 inh 4.4%[88.5 µM].
Screening C=CC1(C)CC(O)C(C(=C)C(=O)OC)C(O)C1C(=C)CO (stereo not given) returned GPT2 inh inactive.
CC(C)Cc1cnc(-c2cccnc2)[nH]1 was read as HEK293 tox -1.0%[230 µM], NIH3T3 tox inconclusive and GPT2 inh 0.2%[88.5 µM].
c1ccc(-c2cn3c(n2)CO[C@@H](CNCc2cccs2)C3)cc1 was read as hNpr1 antagonist -20.3%[70.6 µM], HEK293 tox inconclusive, FLuc inh-1 5.62µM*, NIH3T3 tox -24.9%[138 µM], GPT2 inh inactive, FLuc SDR -ATP 12.7%[49.3 µM], FLuc SDR ATP 7.5%[49.3 µM] and FLuc inh-2 inconclusive.
Screening CO[C@@]1(NC(=O)Cc2cccs2)C(=O)N2C(C(=O)O)=C(COC(N)=O)CS[C@@H]21 returned GPT2 inh -2.5%.
For COCCN1CCC(N2CCN(S(=O)(=O)c3ccc(F)c(F)c3)CC2)C1=O (stereo not given) the results were hNpr1 antagonist 0.6%, HEK293 tox -16.2%, FLuc inh-1 inactive, NIH3T3 tox -8.9% and GPT2 inh inactive.
Screening CNCc1cccc(F)c1 returned HEK293 tox inactive, NIH3T3 tox inactive and GPT2 inh -11.5%[88.5 µM].
CCN1c2cc(C(=O)Nc3ccc(N(C)C)cc3)ccc2C(=O)N2CCCCC21 (stereo not given) was read as hNpr1 antagonist -11.6%, HEK293 tox 44.7µM*, FLuc inh-1 11.2µM*, NIH3T3 tox inconclusive, GPT2 inh -29.2%, FLuc SDR -ATP 10.8%, FLuc SDR ATP 11.4% and FLuc inh-2 inconclusive.
Screening Cc1ccc(C2Cn3nnc(C(=O)N4CCC(C(=O)NCCN5CCCC5)CC4)c3CO2)cc1 (stereo not given) returned hNpr1 antagonist -0.4%, HEK293 tox -7.2%, FLuc inh-1 12.6µM*, NIH3T3 tox inactive, GPT2 inh 1.8%, FLuc SDR -ATP 13.3%, FLuc SDR ATP inconclusive and FLuc inh-2 inconclusive.
For Cn1c(C(=O)Nc2ccc3c(c2)OCO3)cc2c1CCN(Cc1cccc(F)c1)C2 the results were hNpr1 antagonist -1.4%, HEK293 tox inconclusive, FLuc inh-1 10µM*, NIH3T3 tox inconclusive, GPT2 inh inconclusive, FLuc SDR -ATP 12.5%, FLuc SDR ATP 11.5% and FLuc inh-2 -18.6%.
CN1CCN(c2nc3c(c(=O)[nH]2)CCN(Cc2ccc(C(F)(F)F)cc2)CC3)CC1 was read as hNpr1 antagonist 5.2%, HEK293 tox -9.0%, FLuc inh-1 inactive, NIH3T3 tox -0.4% and GPT2 inh inactive.
For O=C(Nc1cccc(-c2ccc(N3CCOCC3)nn2)c1)Nc1cccc(Cl)c1F the results were hNpr1 antagonist inconclusive, HEK293 tox 22.4µM*, FLuc inh-1 1.58µM*, NIH3T3 tox 31.6µM*, GPT2 inh -2.2%, FLuc SDR -ATP 28.9%, FLuc SDR ATP 18.1% and FLuc inh-2 5.56µM*.
Cc1cc(C)cc(C(=O)NC2CCN(c3cc(-c4ccc(F)cc4)[nH]n3)C2)c1 (stereo not given) was read as hNpr1 antagonist -11.3%, HEK293 tox inconclusive, FLuc inh-1 inactive, NIH3T3 tox 44.7µM* and GPT2 inh -21.0%.
For Cc1ccc(-c2cc(N3CCCN(C(=O)c4ccc5c(c4)OCO5)CC3)n[nH]2)cc1C the results were hNpr1 antagonist -16.3%, HEK293 tox inconclusive, FLuc inh-1 inactive, NIH3T3 tox inconclusive and GPT2 inh inconclusive.
c1ccc(COc2ccc(CN3CCSCC3)cc2)nc1 was read as hNpr1 antagonist 3.4%, HEK293 tox inconclusive, FLuc inh-1 10µM*, NIH3T3 tox inactive, GPT2 inh 2.2%, FLuc SDR -ATP 21.1%, FLuc SDR ATP 15.1% and FLuc inh-2 inconclusive.
`CN(Cc1cccc(C(F)(F)F)c1)C(=O)c1ccccc1` gave hNpr1 antagonist 11.3%[70.6 µM], HEK293 tox inconclusive, FLuc inh-1 inconclusive, NIH3T3 tox inconclusive and GPT2 inh inactive.
Screening O=C(C1CCC1)N1CCCC(n2cc(-c3nc(-c4ccccc4)no3)nn2)C1 (stereo not given) returned hNpr1 antagonist inconclusive, HEK293 tox inconclusive, FLuc inh-1 39.8µM*, NIH3T3 tox inconclusive and GPT2 inh inactive.
For O=C(Nc1cccc(-c2ccc(N3CCOCC3)nn2)c1)Nc1ccc2c(c1)CCC2 the results were hNpr1 antagonist inconclusive, HEK293 tox inconclusive, FLuc inh-1 0.891µM*, NIH3T3 tox -11.5%, GPT2 inh inactive, FLuc SDR -ATP 25.9%, FLuc SDR ATP inconclusive and FLuc inh-2 2.79µM*.
